Peg3 prom inh-1 = reduces Peg3 promoter-driven luciferase expression in HeLa | HeLa PEG-Prom luciferase reporter, luminescence, overnight | inhibition, % at 20 µM | actives 1.7% (n = 360,000);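 active = inhibition of at least 50% at 20 µM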
TROY NFkB inh = inhibitors of TROY-dependent NF-kB signaling. AID 1347056. Q293 LMP1-TROYcd NF-kB luciferase reporter, 4 h. actives 0.98% (n = 360,000). inhibition, % at 10 µM;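 active = compounds whose plate-normalised and pattern-corrected inhibition of the luciferase reporter signal at the single screening dose is 50% or more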
TWEAK-Fn14 inh = TWEAK-Fn14 signaling inhibition; AID 1159606; inhibition, % at 10 µM; actives 2% (n = 360,000); TWEAK-stimulated Fn14 reporter cells, luciferase luminescence, 8 h; in the data active = inhibition above about 50%
HIF-2a inh = blocks HIF-2a reporter activity; 786-0 RCC cells HIF-2a reporter, luciferase luminescence, overnight; inhibition, % at 18.8 µM; actives 0.72% (n = 360,000);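 active = inhibition of the luminescence signal of 40% or more relative to plate controls, in a single-dose primary screen at 18.75 µM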
CF NFkB block = cystic fibrosis NF-kB activation inhibition; KKLEB NF-kB-GFP reporter, PAF-induced, GFP fluorescence overnight; inhibition, % at 5 µM; actives 0.86% (n = 360,000); AID 588850;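 active = at least 50% inhibition at 5 µM, scaled per plate between neutral and stimulator controls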;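 note: PAF is a Pseudomonas aeruginosa culture filtrate used as stimulus; plate controls were PAF-stimulated DMSO wells for no effect and unstimulated DMSO wells for full effect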
KKLEB tox = counter-screen for CF NF-kB inhibitors: cytotoxicity | KKLEB CF airway cells viability, ATPlite luminescence, overnight; active compounds read low; cells stimulated with P. aeruginosa culture filtrate | activity change (cytotoxicity), % at 5 µM | actives 0.36% (n = 360,000) | AID 602141;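 active = corrected activity change at or below -50% at 5 µM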
Peg3 prom inh-2 = Peg3 promoter inhibition confirmation | shares compounds with Peg3 prom inh-1 | AID 602417 | HeLa PEG-Prom luciferase reporter, luminescence, overnight | actives 84% (n = 1,300) | inhibition, % at 20 µM;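 active = at 20 µM dose, 40% or more inhibition averaged across four replicates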
The depositor's hits bear a star; · = no result given. Compounds with a hit are over-represented: about 4% of the library has one in this group of screens.

SMILES	Peg3 prom inh-1	TROY NFkB inh	TWEAK-Fn14 inh	HIF-2a inh	CF NFkB block	KKLEB tox	Peg3 prom inh-2
O=C(CCCN1C(=O)/C(=C/c2ccccc2Cl)SC1=S)NNC(=O)c1ccc(Cl)cc1Cl	66*	37	17	73*	3	-8	43*
CN1/C(=C\C=N\O)C(C)(C)c2ccccc21	6	0	-4	9	-2	18	·
Cc1ccc(-c2ccccc2[C@@H]2C[C@H]3CN(C)C(=O)[C@]34CCCN24)o1	7	7	6	8	-2	18	·
CCN1CCN(C(c2ccc(C(F)(F)F)cc2)c2ccc3cccnc3c2O)CC1 (configuration not stated)	55*	21	-12	49*	16	-33	60*
O=c1cc2oc3cc(O)c(O)cc3c(-c3ccccc3[N+](=O)[O-])c-2cc1O	60*	37	45	17	12	-20	75*
COc1ccccc1NC(=O)CN(Cc1ccco1)C(=O)c1ccc(=O)[nH]c1	18	-7	-4	9	-17	-5	·
CCc1nc(N=Nc2c(O)[nH]c3ccccc23)c2c3c(sc2n1)CCC3	85*	2	12	-16	-38	21	10
COC(=O)c1ccc(CSc2nc3ccccc3[nH]2)o1	-62	-5	-4	-59	15	-13	·
CC(SC1=NCCS1)C(=O)Nc1nnc(-c2ccc(Br)cc2)s1 (configuration not stated)	-95	-17	-11	-132	30	7	·
COc1ccccc1C(=O)NCCC(=O)N1CCCC(C)C1 (configuration not stated)	17	6	2	-7	-10	11	·
CN(C(=O)COC(=O)/C=C/c1cccc([N+](=O)[O-])c1)C1CCS(=O)(=O)C1 (configuration not stated)	51*	5	-27	40	9	-4	62*
COc1ccc(CN(C)C(=O)Cn2cc(C)c(=O)[nH]c2=O)cc1OC	6	-1	14	8	5	12	·
COC(=O)CCn1nnc(-c2cccs2)n1	7	-11	-3	2	12	-2	·
O=C(N/N=C/c1c(O)ccc2ccccc12)c1ccc(CO)nc1	55*	-3	-16	22	-10	-4	70*
Cc1cc2n(n1)SC(Nc1cccc3ccccc13)N2 (configuration not stated)	-254	20	19	-230	-2	10	·
CC(=O)Nc1ccccc1C	11	3	9	13	16	-4	·
COc1ccc(C(NC(C)=O)c2ccc3cccnc3c2O)c(OC)c1 (configuration not stated)	61*	8	3	14	10	0	65*
Cc1c(CN2CCC(CO)(CCOc3ccccc3)CC2)[nH]c2c(Cl)cccc12	99*	-3	14	6	24	-14	99*
O=c1[nH]c2ccccc2c(O)c1SCCO	1	-13	4	16	-12	2	·
COc1ccc2c(c1OC)C(=O)N1c3ccccc3C(=O)N(c3ccccc3F)C21 (configuration not stated)	62*	6	49	7	86*	-87*	45*
O=S(=O)(c1cccc2c(S(=O)(=O)N3CCCC3)cccc12)N1CCCC1	8	7	-19	8	-22	9	·
O=C(c1cc(-c2ccccn2)nc2ccc(Cl)cc12)N1CCN(CCc2ccccc2)CC1	51*	19	21	17	4	-18	36
CC(C)Nc1ncnc2c1ncn2[C@H]1CN(Cc2ccc(-c3ccccc3)cc2)C[C@@H](CO)O1	9	30	18	4	-16	-4	·
CCCOc1ccc(C(=O)OCC(=O)NCCc2ccc(OCC)c(OCC)c2)cc1OC	1	5	-23	12	-3	-3	·
CCCn1nc(C(=O)Nc2nc(-c3ccccn3)cs2)c2ccccc2c1=O	70*	-6	-7	-6	-20	1	62*
SMILES	Peg3 prom inh-1	TROY NFkB inh	TWEAK-Fn14 inh	HIF-2a inh	CF NFkB block	KKLEB tox	Peg3 prom inh-2
COc1cccc(-c2coc3c(C)c4oc(=O)c(CCC(=O)O)c(C)c4cc23)c1	3	10	-45	15	-35	0	·
Cc1cccc(N=C2Sc3nc4c(C)c(C)ccc4cc3CN2CCN2CCOCC2)c1	55*	-3	7	-14	0	-5	57*
Cc1ccc(S(=O)(=O)Nc2ccc3c(c2)n(C)c(=O)n3C)cc1	-1	-6	19	-19	-129	7	·
O=C(CCCN1C(=O)/C(=C/c2ccccc2Cl)SC1=S)NNC(=O)c1ccccc1Cl	60*	34	78*	93*	8	3	68*
COc1ccc2sc(N3C(=O)C4CC=C(C)CC4C3=O)nc2c1 (configuration not stated)	-2	-27	-1	-43	-10	3	·
Cc1cccc(C(=O)O/N=C(\N)c2ccccn2)c1	56*	85*	102*	32	-16	-20	40*
CC(C)c1ccc(/C=C2\SC(=S)N(CCC(=O)NCCCn3ccnc3)C2=O)cc1	-277	-28	13	-25	8	-16	·
CCOC(=O)c1c(C)oc2cc(Cl)c(O)c(CN(C)C)c12	2	-32	-6	14	9	-14	·
Cc1ccc(N2CCN(C(C(=O)Nc3c(C)cccc3C)c3cc4ccccc4o3)CC2)cc1 (configuration not stated)	·	·	·	4	·	·	·
CC(C)(C)OC(=O)NCCCCCNC(=O)c1[nH]cnc1C(=O)N[C@@H](Cc1ccccc1)C(=O)OC(C)(C)C	51*	-3	-67	16	3	-3	40
O=S(=O)(c1cccs1)N1CCN(c2ccnc3cc(Cl)ccc23)CC1	51*	37	18	33	25	-19	69*
CN(C)c1ccc(N=Nc2nc3ccccc3n2C)cc1	104*	90*	104*	17	-19	-82*	88*
COc1cccc(NC(=O)CN(C)C(=O)c2cccnc2Nc2cccc(C(F)(F)F)c2)c1	69*	3	26	9	-18	-8	73*
Cc1ccc(NC(=S)NC(=O)c2ccc(F)cc2)cc1S(=O)(=O)Nc1ccccc1Cl	55*	16	40	11	1	-15	58*
Cc1cc(Cl)c(OCCOCCN2CCC(C)CC2)c(Br)c1	6	4	-10	16	5	-8	·
O=C(CCc1ccccc1)c1ccc2c(c1)OCCCO2	-307	-64	1	-254	-7	-6	·
CC1CCCC(C)N1S(=O)(=O)c1ccc(NC(=O)CNC2CCCC2)cc1 (configuration not stated)	17	13	6	20	-13	0	·
